From PubChem BioAssay AID1159580 (chemical genetic matrix, 2015)
Out of some 5,500 compounds screened, about 2,000 (36%) were called active. Inconclusive results (about 18%) are left out. No stated cut-off is given here; in the data, active means normalized growth mostly below about 0.91 (no sharp cut-off); inconclusive means no clear call, values can overlap the other calls; inactive means mostly above about 0.92. The list shows a part of the results.

Assay: chemical genetic growth profiling, strain panel (AID 1159580);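 further: tested at 20 µM; growth read once vehicle control cultures reached saturation at 30 °C; 1 = growth at the plate median or of vehicle wells; lower values mean less growth of the strain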
Conditions: S. cerevisiae deletion strains, growth OD

Measured: normalized growth

COCCCOc1ccnc(CS(=O)c2nc3ccccc3[nH]2)c1C (stereo not drawn)
inactive: locus YHR030C, strain SLT2, hits give low values 0.94 | locus YHR079C, strain IRE1, hits give low values 0.93 | locus YJL095W, strain BCK1, hits give low values 0.913 | locus YJR066W, strain TOR1, hits give low values 0.907 | locus YLR113W, strain HOG1, hits give low values 0.909 | locus YNL183C, strain NPR1, hits give low values 0.879 | locus YOR231W, strain MKK1, hits give low values 0.93 | locus YPL256C, strain CLN2, hits give low values 0.897
